Hits are enriched below; roughly 0.85% of the tested compounds scored in any of these assays.
B2AR arrestin = recruits beta-arrestin to the human beta2-adrenergic receptor | P07550 | 0.02% of 330,000 active | Potency, µM (highest dose often 46.1 µM), inactives show top-dose activation, actives largely listed as activators | beta-arrestin recruitment to beta2AR, cell-based reporter;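 note: potency is the fitted concentration of half-maximal effect; 0% = DMSO controls and full agonism = EC100 isoproterenol or metaproterenol; nearly all actives have a fitted effect of over 65% in size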
Target sequence (P07550 whole entry, looked up): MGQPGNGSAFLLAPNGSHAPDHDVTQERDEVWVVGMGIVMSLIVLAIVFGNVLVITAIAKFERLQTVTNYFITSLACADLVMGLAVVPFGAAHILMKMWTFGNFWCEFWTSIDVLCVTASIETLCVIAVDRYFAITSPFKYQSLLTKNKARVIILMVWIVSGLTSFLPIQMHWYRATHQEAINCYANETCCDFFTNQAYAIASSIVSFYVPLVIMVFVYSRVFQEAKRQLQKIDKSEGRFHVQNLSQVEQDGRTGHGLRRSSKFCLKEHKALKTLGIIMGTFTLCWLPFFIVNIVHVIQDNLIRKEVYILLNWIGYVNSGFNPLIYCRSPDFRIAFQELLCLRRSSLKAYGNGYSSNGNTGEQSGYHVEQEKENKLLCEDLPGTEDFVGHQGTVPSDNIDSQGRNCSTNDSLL
GAA glycogen = inhibitors or activators of human alpha-glucosidase glycogen cleavage. recombinant GAA, glycogen substrate, Amplex Red glucose oxidase fluorescence. P10253. Potency, µM (titrated, usually from 76.4 µM), inactives show at the top dose activity change, negative = inhibition, most hits filed as inhibitors. 0.38% of 300,000 active;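 note: potency is the fitted concentration of half-maximal effect; 0% = full enzyme reaction and -100% = no-enzyme basal signal; the screen sought inhibitors and activators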
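qHTS, 1536-well; enzyme 4 nM final; cpd up to 77 uM; substrate bovine liver glycogen 30 ug; 50 mM citrate/phosphate pH 5.0, 0.01% Tween-20; 37 C, 40 min; Amplex Red detection 45 min RT; Hill fit → AC50.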
aGlu spleen mod = lysosomal alpha-glucosidase (human) modulation | P10253 | human spleen homogenate, 4-MU-alpha-glucoside fluorescence | Potency, µM (top dose mostly 79.9 µM), for inactives: at the top dose activity change, negative = inhibition, usual class: inhibitors | 0.006% of 240,000 active | AID 2112;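 note: potency is the fitted concentration of half-maximal effect; 0% = enzyme with vehicle and -100% = no enzyme basal signal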
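Compounds were titrated against alpha-glucosidase in spleen homogenate at pH 5.0, with 1 mM 4-methylumbelliferyl substrate for 40 min at 37 C. Reactions were quenched with pH 10 NaOH/glycine and fluorescence measured.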
GAA inh = alpha-glucosidase (human) inhibition. P10253. purified human GAA, 4-MU-alpha-glucoside fluorescence. Potency, µM (titrated, usually from 76.9 µM), for inactives: top-dose activity change, negative = inhibition, usual class: inhibitors. 0.005% of 200,000 active;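 note: potency is the fitted concentration of half-maximal effect; plate controls were uninhibited enzyme wells for no effect and no-enzyme background for full effect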
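Fluorogenic assay: 4 nM human alpha-glucosidase with 400 uM 4-methylumbelliferyl-alpha-D-pyranoside in 50 mM citrate/phosphate, 0.005% Tween-20, pH 5.0, 20 min at room temperature. Compounds tested up to 77 uM; AC50 from Hill fits.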
Coupling enz = coupling enzyme interference in Giardia aldolase counter-screen; activity change, negative = inhibition, % at 58.2 µM, hits read low; 0.67% of 290,000 active; AID 2472; coupling enzyme system counterscreen, AmpLite Red fluorescence; in the data active = activity change below about -30%
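Activity here indicates interference with the coupling reaction, not aldolase inhibition. Compounds at 57.5 uM final met coupling enzymes for 10 min at RT; substrate and AmpLite Red detection followed, with a 525/598 nm fluorescence read after 20 min.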
Starred values were filed as active, the others as inactive; ? = inconclusive; . = not tested or not shown; [ ] = remark or other dose. Unless noted, calls come from the whole dose curve; as a rule, active = well fitted curve in the direction sought with a large enough effect; inconclusive = small, poorly fitted or top-dose-only effect, or another doubt; inactive = no such curve, though single readings can be large; an effect the other way counts as inactive or inconclusive. Unless noted, % is set by controls: 0 for no effect and ±100 for the full control effect.

SMILES	B2AR arrestin	GAA glycogen	aGlu spleen mod	GAA inh	Coupling enz
CCOc1cccc(N)c1	16.4µM*	.	6.4%	.	.
Cc1cc2nc(CCl)cc(=O)n2[nH]1	0.2%	0.4%	-3.5%	-1.4%	1.0
O=C(NNC(=S)NC1CCCCC1)c1ccc(Cl)s1	-0.2%	50.1µM*	-14.0%	?	3.6
COC(=O)C(C)CCCC(C)CCCC(C)CCCC(C)C (configuration not stated)	.	.	-2.7%	.	0.9
COC(=O)c1nn(-c2ccc(OC)cc2)c(=O)c2c(N)sc(C)c12	-0.1%	-8.5%	-3.0%	-5.9%	-52.0*
COc1ccc(O)c(-c2c(-c3ccc(Cl)cc3)n[nH]c2C)c1	0.0%	10µM*	0.8%	-8.4%	-12.8
CCCn1c(C)cc(C)c(C#N)c1=O	-0.7%	10.7%	-1.8%	-4.8%	-0.4
CCOc1ccc(NC(=O)C(c2ccccn2)N(C(=O)CCl)c2ccc(OCC)cc2)cc1 (configuration not stated)	-0.2%	?	3.2%	-4.7%	-16.6
O=C(CSc1ncc(C(F)(F)F)cc1Cl)N1CCN(S(=O)(=O)c2ccccc2)CC1	0.1%	?	-29.9%	35.5µM*	-5.1
CCOC(=O)N=Nc1c2ccccc2c2nc3no[nH]c3nc12	-0.7%	-8.3%	-0.5%	3.1%	-50.8*
Cc1ccc(-c2nnc(Nc3ccc(O)cc3)c3ccccc23)cc1S(=O)(=O)NCC1CCCO1 (configuration not stated)	.	15.8µM*	.	.	.
Cc1ccc(SCCC(=O)N/N=C/c2cccnc2)cc1	0.1%	10.0%	2.1%	-3.4%	-31.5*
Nc1ccccc1Nc1ccccc1	-0.3%	?	3.6%	1.7%	-0.2
O=C1NC(=O)C(Cc2ccc(OCCN3COc4ccccc4C3=O)cc2)S1 (configuration not stated)	.	.	-4.3%	.	1.9
C=CCn1c(O)c(CN2CCN(Cc3ccccc3)CC2)c(C)c(C#N)c1=O	-0.1%	1.0%	-4.0%	-5.7%	-42.1*
O=C(/C=C/c1ccc(O)cc1)c1ccc(NC2=C(N3CCCCC3)C(=O)c3ccccc3C2=O)cc1	0.5%	-18.5%	-9.2%	1.2%	-45.7*
CCCCOc1ccccc1CC1C(=O)Nc2ccc(Br)cc21 (configuration not stated)	.	-10.7%[76.3 µM]	.	.	.
CCOC(=O)NC1(NCc2ccccc2)Oc2ccccc2O1	-0.2%	15.7µM*	1.4%	4.1%	-9.5
CC(N=Cc1cc([N+](=O)[O-])ccc1O)c1ccccc1 (configuration not stated)	-0.4%	-1.0%	0.4%	-1.2%	7.9
CCCCCCCC1(C)NC(=O)N(c2ccccc2)N1 (configuration not stated)	-0.9%	25.1µM*	-9.1%	-12.4%	0.2
O=c1c(N2CCOCC2)nsnc1N1CCOCC1	-0.9%	-14.4%	3.4%	3.3%	-53.8*
COC(=O)c1[nH]c2cc(OC)ccc2c1N	-0.1%	35.2µM*	7.0%	3.7%	0.6
Nc1nonc1C(=O)N/N=C/c1ccc(-c2ccc(Cl)c(C(=O)O)c2)o1	0.0%	-2.7%	-5.4%	-4.8%	-2.1
Cn1nnc(NC(=S)NC(=O)c2ccco2)n1	2.7%	?	-1.9%	-2.1%	-42.7*
Cc1cccc(OCCC(=O)NCC(=O)Nc2cccc(C)c2C)c1	0.0%	3.4%	-7.8%	7.6%	-35.1*
SMILES	B2AR arrestin	GAA glycogen	aGlu spleen mod	GAA inh	Coupling enz
O=C(CSc1cn(CCNC(=O)c2cccc(C(F)(F)F)c2)c2ccccc12)Nc1ccc2c(c1)OCCO2	.	35.5µM*	.	.	.
Cc1coc2c1C(=O)C(=O)c1c-2ccc2c(C)cccc12	0.2%	-0.1%	1.0%	.	-55.0*
CCCC(c1nnnn1CCOC)N(Cc1cc2cc(C)c(C)cc2[nH]c1=O)CC1CCCO1 (configuration not stated)	-0.3%	1.0%	-3.4%	-7.8%	-41.4*
CCOc1ccccc1-c1ccc(C(=O)O)s1	.	.	-1.0%[119 µM]	.	9.7
CCOC(=O)c1[nH]c2ccc(OC)cc2c1NS(=O)(=O)c1ccc(OC)cc1OC	-0.1%	12.6µM*	-10.8%	-0.9%	-2.6
CC1(C)Cc2ccccc2C2=C(C(=O)N3CCCCCC3)C(=O)C(=O)N21	-0.1%	4.1%	-1.0%	-9.4%	-42.5*
O=C1/C(=C/Nc2ccc3c(c2)OCO3)CCc2ccccc21	0.5%	?	13.3%	-16.8%	-40.0*
CCc1ccc(S(=O)(=O)c2nnn3c2nc(Nc2cc(OC)ccc2OC)c2sccc23)cc1	.	3.4%[76.3 µM]	.	.	.
N#Cc1cccc(-c2ccc3ncnc(NCCN4CCOCC4)c3c2)c1	.	.	7.1%	.	1.0
O=C1CC(N2CCN(c3ccc(O)cc3)CC2)C(=O)N1c1ccc2c(c1)OCO2 (configuration not stated)	-0.1%	15.8µM*	3.2%	12.2%	-16.1
Oc1ccc(N2CCN(C(c3cccs3)c3nnnn3CCc3ccccc3)CC2)cc1 (configuration not stated)	0.2%	28µM*	-2.9%	-4.6%	-6.8
CCn1c(=O)c(NC(=O)c2ccccc2)c2n(c1=S)CCCCC2	-0.2%	0.3%	1.9%	-5.9%	-35.1*
CC1(C)CC(=O)C(c2c[nH]c3ccccc23)C(=O)C1	-0.1%	10µM*	-3.5%	4.5%	-0.1
CCCCN(Cc1ccco1)C(=O)Cn1ncc2c([nH]c3ccccc32)c1=O	.	-6.4%[76.3 µM]	.	.	.
CC1(C)CC(=O)c2cc(C(=O)Nc3ccc(Br)cc3)c(=O)n(-c3ccc(Cl)cc3)c2C1	.	-1.2%[76.3 µM]	.	.	.
CCc1cccc(NC(=O)Nc2cccs2)c1	-0.2%	28.2µM*	1.9%	0.6%	-4.9
O=C(CSCc1ccc(Cl)cc1)N/N=C/c1c(Cl)cccc1Cl	-0.9%	10.8%	3.2%	-3.1%	0.2
COc1cc(C(=O)NCCOc2ccc(Cl)cc2)ccc1OCc1c(C)noc1C	-0.2%	.	.	.	.
O=C(CC1Nc2cccc3cccc(c23)NC1=O)Nc1ccccc1 (configuration not stated)	0.6%	?	2.5%	-1.0%	-39.8*
COC(=O)C1=C(C)N(Cc2ccccc2)[C@]23O[C@](C(=O)OC)(C(=O)N2C1c1ccccc1)C(c1ccccc1)C3C(=O)c1ccccc1 (some centres not stated)	.	.	1.6%[17.4 µM]	.	-1.0
Cn1c(CN2CCCCC2)c(C#N)c2ccccc21	0.6%	-0.4%	1.5%	-9.2%	-0.5
N#Cc1ccc(CS(=O)(=O)c2nnnn2C2CCCCC2)cc1	.	.	-2.8%	.	2.2
O=C(Nc1ccccc1)C12CC1/C(=N\O)c1ccccc1O2 (configuration not stated)	.	.	0.8%	.	.
CCCCN1C[C@H](O)[C@@H](O)[C@H](O)[C@H]1CO	-0.2%	2.51µM*	1.58µM*	6.31µM*	-3.8
O=C(Nc1ccc(OCc2cc(=O)n3c4c(sc3n2)CCCC4)cc1)c1cccc(F)c1	.	6.5%[76.3 µM]	.	.	.
COc1ccc(/C=N/c2oc(-c3ccccc3)cc2C#N)cc1OC	0.1%	25.1µM*	1.4%	2.9%	-20.7

Screens: PubChem BioAssay, National Center for Advancing Translational Sciences (NCATS)
